Screens as filed in PubChem BioAssay.
ClpP mod: qHTS Assay for Activators of ClpP | Potency, µM (titrated, usually from 57.5 µM) | AID 651965, 2013 | hit rate 1.9% among 340,000 | purified B. subtilis ClpP, FRET peptide cleavage, 20 min | ATP-dependent Clp protease proteolytic subunit (Bacillus subtilis (strain 168)), P80244; active = well fitted falling curve with a large enough effect; inconclusive = small, poorly fitted or top-dose-only effect; inactive = no such curve, though single readings can be large or run the other way; note: the source files actives as falling curves though it sought activators and does not explain the sign; nearly all actives have a fitted effect of over 65% in size
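Buffer: 100 mM Tris/HCl pH8, 100 mM KCl, 0.05% low protease BSA, 2.5% glycerol, 0.01% Tween-20. ClpP 10 microg/mL final; 20 min RT; delta FRET normalized to ADEP and DMSO controls.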
GLP-1R agonist: qHTS of GLP-1 Receptor Agonists; HEK293 GLP-1R CRE-luciferase, luminescence, 4-6 h; cells express a hypersensitive GLP-1R form; Potency, µM (titrated, usually from 45.6 µM), usual class: activators; hit rate 0.007% among 380,000; AID 624172, 2012
HEK293 tox: qHTS of GLP-1 Receptor Inverse Agonists: Cytotox Screen | HEK293 cAMP-luciferase reporter cells, luminescence, 24 h | Potency, µM (highest dose often 38.3 µM), actives largely listed as inhibitors | hit rate 0.13% among 410,000 | AID 624418, 2012;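 note: loss of luciferase light is scored as toxicity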
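Step one: seed cells (200 cells/uL, DMEM with 10% Nu serum, 1% pen-strep). Step two: 12-hour incubation at 37 deg C. Step three: pin 23 nL compound, incubate 24 hr. Step four: add luciferase reagent, read luminescence 12 min later.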
GLP-1R inv ag: qHTS of GLP-1 Receptor Inverse Agonists (Inhibition Mode). HEK293 GLP-1R CRE-luciferase, luminescence, 24 h; GLP-1R form is constitutively active. Potency, µM (top dose mostly 38.3 µM), actives largely listed as inhibitors. hit rate 1.6% among 410,000. AID 624417, 2012; note: nearly all actives have a fitted effect of over 55% in size
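Stable HEK293 clone (constitutively active GLP-1R + cAMP-response luciferase); 200 cells/uL plated, 12 h pre-culture, compound 24 hr, 37 deg C/5% CO2; detection reagent 12 min RT; luminescence.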
Large screens that a line does not name were inactive; ! = not confirmed by another sample. Sampled rows, rich in hits. Any-hit rate of the full collection: about 3.2%. Unless noted, calls come from the whole dose curve; as a rule, active = well fitted curve in the direction sought with a large enough effect; inconclusive = small, poorly fitted or top-dose-only effect, or another doubt; inactive = no such curve, though single readings can be large; an effect the other way counts as inactive or inconclusive.

CC(=O)OC1(c2ccccc2)CCN(CCc2ccccc2)CC1	none (no result: ClpP mod, HEK293 tox, GLP-1R inv ag)
Nc1c(C(=O)NCCc2ccccc2)c2nc3ccccc3nc2n1CCN1CCOCC1	ClpP mod inconclusive
COc1ccc(N2C(=O)C3[C@@H](C2=O)C2(Cl)C(Cl)=C(Cl)C3(Cl)C2(OC)OC)cc1 (some centres undefined)	ClpP mod 3.5µM
CN1CCc2cc(O)cc3c2[C@H]1Cc1ccc(O)c(O)c1-3	ClpP mod 28µM!
Cc1cccc(-c2cccc(NC(=O)C3CCCN(Cc4cccnc4)C3)c2)c1 (centres undefined)	HEK293 tox inconclusive, GLP-1R inv ag inconclusive
Cc1cccn2c(NCC3CCCO3)c(C(C)C)nc12 (centres undefined)	ClpP mod 22µM
O=C(NCCc1ccc(Cl)cc1)c1ccc2c(c1)N(Cc1ccc(F)cc1Cl)C(=O)CS2	HEK293 tox inconclusive, GLP-1R inv ag inconclusive
CCCCn1c(N)c(C(=O)NCCN2CCOCC2)c2nc3ccccc3nc21	ClpP mod 11µM, GLP-1R inv ag inconclusive
CCCc1cnc(Nc2nc(C(N)Cc3ccc(OC)cc3)cs2)nc1 (centres undefined)	HEK293 tox inconclusive, GLP-1R inv ag inconclusive
COc1cccc(C(=O)CCN[C@@H](C)[C@H](O)c2ccccc2)c1	none (no result: ClpP mod, HEK293 tox, GLP-1R inv ag)
CC(C)Cn1c(N)c(C(=O)NCCN2CCOCC2)c2nc3ccccc3nc21	ClpP mod 28µM
O=C(NCC(c1cccnc1)N1CCN(c2ccccc2F)CC1)Oc1ccccc1 (centres undefined)	ClpP mod 22µM
O=C(Nc1ccccc1Cl)c1ccccc1Oc1ccc(C(F)(F)F)cc1[N+](=O)[O-]	HEK293 tox inconclusive, GLP-1R inv ag 7.1µM
C[n+]1c(-c2ccccc2)c2cc(N)ccc2c2ccc(N)cc21	HEK293 tox inconclusive, GLP-1R inv ag 1.8µM
COCCn1cc(C(=O)N2CCC3(CC2)OCCO3)c2c3ccccc3n(C)c2c1=O	ClpP mod 20µM
CCC1(CC(C)C)C(=O)NC(=S)NC1=O	none
CCOc1cccc(=NC2CCCCC2)c2c(C)n(C)c(C)c12	HEK293 tox inconclusive, GLP-1R inv ag 10µM
S=c1[nH]nc(-c2ccco2)n1Cc1ccccc1	ClpP mod 28µM
C=C1C(=O)OC2CC3(C)OC3CCC(C)=CC(OC(C)=O)C12 (centres undefined)	HEK293 tox inconclusive, GLP-1R inv ag inconclusive
Cc1cccc(N2CCc3c2nc2ccccc2c3N)c1	ClpP mod 25µM!, HEK293 tox inconclusive, GLP-1R inv ag inconclusive
C#CCN(C[C@@H]1[C@@H](OC(=O)Nc2c(C)noc2C)[C@@H](OC(=O)Nc2c(C)noc2C)Cn2c(=O)n(CCCCCC)c(=O)n21)S(=O)(=O)c1ccc(C)cc1	GLP-1R inv ag inconclusive
CN(C[C@H](Cc1ccccc1)N(C[C@H](c1ccccc1)N(CCc1ccccc1)N=O)N=O)N=O	GLP-1R inv ag inconclusive
O=C(NCCSc1c(-c2ccccc2)[nH]c2ccccc12)c1ccc(S(=O)(=O)N2CCOCC2)cc1	GLP-1R inv ag inconclusive (no result: GLP-1R agonist)
CCOC(=O)c1ccc(N2C(=O)c3n[nH]c(-c4cccs4)c3C2c2ccc(OC)cc2OC)cc1 (centres undefined)	ClpP mod inconclusive
COc1ccc([N+](=O)[O-])c(S(=O)(=O)c2ccc(Cl)cc2)n1	HEK293 tox 10µM, GLP-1R inv ag inconclusive (no result: ClpP mod)
Cc1cccc(C)c1NC(=O)C(c1ccccc1F)n1c(=O)c(-c2cc3ccccc3[nH]2)nc2ccccc21 (centres undefined)	GLP-1R inv ag inconclusive (no result: GLP-1R agonist)
O=S(=O)(c1ccc(Cl)cc1)c1ccc(Cl)cc1	none
CC12CN3CC(c4ccccc4)(CN(C1)C31CCCCC1)C2=O	ClpP mod 13µM
C[C@@H]1CCCCO[C@H](CN(C)Cc2ccc(C(F)(F)F)cc2)[C@H](C)CN([C@@H](C)CO)C(=O)c2cc(NC(=O)Cc3ccccc3)ccc2O1	HEK293 tox inconclusive, GLP-1R inv ag 2.8µM
O=Cc1cn(Cc2ccc([N+](=O)[O-])cc2)c2ccccc12	GLP-1R inv ag 2.2µM
Cc1ccc(/C=C/c2onc(C)c2S(=O)(=O)N2CCC(C(=O)N3CCC(N(C)C(C)C)CC3)CC2)cc1	HEK293 tox inconclusive, GLP-1R inv ag inconclusive (no result: GLP-1R agonist)
Cc1cccc(C(=O)NC(=S)Nc2cccc3nc(C)ccc23)c1	HEK293 tox inconclusive, GLP-1R inv ag inconclusive
CCn1ccnc1CN1CCCC(C(=O)c2cc(Cl)ccc2OC)C1 (centres undefined)	HEK293 tox inconclusive, GLP-1R inv ag 10µM (no result: ClpP mod)
O=C(Nc1ccc([N+](=O)[O-])cc1)Nc1ccc(OC(F)F)c(Cl)c1	HEK293 tox inconclusive, GLP-1R inv ag 3.5µM
CN(C)CCN(Cc1ccccc1)c1ccnc(N(C)C)c1C#N	ClpP mod 32µM
CCCCn1c(NS(=O)(=O)c2ccccc2)c(C(=O)OCC)c2nc3ccccc3nc21	ClpP mod 28µM
COc1cccc(C(=O)Nc2ccc(-c3nc4ccccc4o3)c(O)c2)c1	ClpP mod 28µM, HEK293 tox inconclusive
C=C1C(=O)O[C@H]2C[C@H]1[C@@H](OC(C)=O)C/C(C)=C/CC/C(C)=C\CC[C@]2(C)O	HEK293 tox inconclusive, GLP-1R inv ag 7.1µM
Cc1c(O)ccc2c3c(c(=O)oc12)CCC(C)C3 (centres undefined)	ClpP mod 25µM
COc1ccc(C(=O)Oc2c(Sc3ccccc3)c(C)nn2-c2ccccc2)c(OC)c1	HEK293 tox inconclusive, GLP-1R inv ag 13µM (no result: GLP-1R agonist)
COC(=O)c1ccc(C(=O)OC)c(NC(=O)Oc2ccccc2)c1	ClpP mod 2.8µM
CC(N)C(=O)c1ccccc1 (centres undefined)	none (no result: ClpP mod, HEK293 tox, GLP-1R inv ag)
Nc1c(C(=O)NCCN2CCOCC2)c2nc3ccccc3nc2n1Cc1ccco1	ClpP mod 16µM
O=C(CCl)c1ccc(Cl)cc1Cl	none (no result: ClpP mod, HEK293 tox, GLP-1R inv ag)
O=C(NN1C(=O)/C(=C/c2ccc(O)c(O)c2)SC1=S)c1ccccc1	HEK293 tox inconclusive, GLP-1R inv ag inconclusive (no result: ClpP mod)
COc1ccc(CNCCc2c(C)[nH]c3ccc(OC(F)(F)F)cc23)c(OC)c1	HEK293 tox inconclusive, GLP-1R inv ag 2µM (no result: ClpP mod)
CCCCOc1ccc(CNC(=O)c2cc3n(n2)CCCN(Cc2ccc(C)cc2)C3=O)cc1	GLP-1R inv ag inconclusive (no result: GLP-1R agonist)
Fc1ccc(C(OCCN2CCCC2)c2ccc(Br)cc2)cc1 (centres undefined)	HEK293 tox inconclusive, GLP-1R inv ag 5.6µM
O=C(Cc1ccc(Br)cc1)NCc1ccccc1	HEK293 tox inconclusive, GLP-1R inv ag inconclusive
